Some test systems named below: SK-MEL-2 melanoma; EKVX NSCLC; SN12C renal; UO-31 renal; TK-10 renal; ACHN renal; CAKI-1 renal; A498 renal; CCRF-CEM leukemia; MOLT-4 leukemia; SR leukemia; OVCAR-8 ovarian; OVCAR-5 ovarian; OVCAR-4 ovarian; SK-OV-3 ovarian; IGROV1 ovarian; OVCAR-3 ovarian; HS 578T breast; NCI/ADR-RES ovarian; RPMI-8226 leukemia.
Holding throughout (assay): NCI-60 one-dose screen, 48 h (100 = growth as untreated, 0 = no growth, -100 = all killed)
Settings in all cases: 10 µM unless noted

Compounds without any hit were thinned out: in the full panel of roughly 83,000, 20% have a hit.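 96-well plates, one dose, 48 hours. Percent growth reported; active if below 10.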 Unmarked numbers belong to inactive results. The source made the active and inactive calls.

Take `N#CCc1nnc(NC(=O)c2ccc(-n3c(=O)[nH]c4ccccc4c3=O)cc2)s1`: the growth with SK-MEL-2 melanoma is 97.7%; in the test on EKVX NSCLC, 94.8%; with SN12C renal it was 95.4%; in the test with UO-31 renal it was 66.7%; in the test with TK-10 renal it was 104%; in the test on ACHN renal it was 92.1%. The growth with CAKI-1 renal is 86.3%; in the test with A498 renal, 96.2%; with CCRF-CEM leukemia it was 101%; in the test with MOLT-4 leukemia, 103%; with SR leukemia, 93.4%; in the test with OVCAR-8 ovarian it was 100%. The growth with OVCAR-5 ovarian is 96.7%; in the test with OVCAR-4 ovarian, 106%; with SK-OV-3 ovarian, 106%; in the test on IGROV1 ovarian, 105%; with OVCAR-3 ovarian, 104%; in the test with HS 578T breast, 87.9%.
Turning to `O=C(Cn1c(-c2ccccc2)nc2ccccc21)N=Nc1c(O)[nH]c2ccc(Cl)cc12`, the growth is 17.6% with SK-MEL-2 melanoma; 9.78% (active) in the test with EKVX NSCLC; 5.72% (active) in the test with SN12C renal; 1.39% (active) in the test with UO-31 renal; 28.5% in the test on TK-10 renal; -47.3% (active) with ACHN renal. The growth with CAKI-1 renal is 13%; in the test on A498 renal, -5.31% (active); in the test with CCRF-CEM leukemia, 31.8%; with MOLT-4 leukemia it was 27.4%; in the test with SR leukemia it was -14.7% (active); with OVCAR-8 ovarian, -26.3% (active). In addition, the growth in the test with OVCAR-5 ovarian was 18.5%; with OVCAR-4 ovarian it was -44.4% (active); in the test with SK-OV-3 ovarian it was -6.33% (active); in the test with IGROV1 ovarian it was 9.94% (active); in the test on OVCAR-3 ovarian it was 1.02% (active); in the test on HS 578T breast it was -16.2% (active). The growth in the test with NCI/ADR-RES ovarian is -43.2% (active).
Consider `COc1cc2cc(C(=O)N3C[C@@H](CCl)c4c3cc(OC(=O)N(C)CCSSCCN3CCOCC3)c3ccccc43)[nH]c2c(OC)c1OC`, for which the growth with SK-MEL-2 melanoma is -86.8% (active); in the test on EKVX NSCLC, -40.1% (active); in the test with SN12C renal it was -48.4% (active); with UO-31 renal, -28.2% (active); in the test with TK-10 renal, -40% (active); with ACHN renal, -18.9% (active). The growth in the test on CAKI-1 renal is -45.3% (active); in the test with A498 renal it was -15.9% (active); with CCRF-CEM leukemia, -15.9% (active); in the test with MOLT-4 leukemia, -18.2% (active); in the test with SR leukemia, -23.5% (active); in the test on OVCAR-8 ovarian it was -41.4% (active). For the same compound, the growth in the test on OVCAR-5 ovarian is -42.8% (active); in the test on OVCAR-4 ovarian it was -36.7% (active); in the test with SK-OV-3 ovarian, -30% (active); in the test with IGROV1 ovarian, -27.6% (active); with OVCAR-3 ovarian, -1.85% (active); with HS 578T breast, -15.2% (active). Further, in the test on NCI/ADR-RES ovarian, the growth was -33.4% (active).
In the case of `COc1cc(C2CC(c3ccc(F)cc3)=Nc3c(N)nc(N)nc3N2)ccc1Oc1nc(Nc2ccc(F)cc2)nc(N(C)C)n1` (centres undefined), the growth in the test on SK-MEL-2 melanoma is 19.2%; with EKVX NSCLC it was 56.4%; with SN12C renal, 79.7%; with UO-31 renal, 48%; in the test with TK-10 renal it was 88.7%; with ACHN renal, 51.4%. Besides, the growth in the test on CAKI-1 renal is 40.5%; with A498 renal it was 74%; with CCRF-CEM leukemia, 44.2%; in the test on MOLT-4 leukemia, 1.16% (active); with SR leukemia, -21.5% (active); in the test with OVCAR-8 ovarian it was 63%. Further, the growth with OVCAR-5 ovarian was 100%; in the test with OVCAR-4 ovarian, 23.5%; in the test on SK-OV-3 ovarian it was 86.8%; with IGROV1 ovarian it was 51.7%; with OVCAR-3 ovarian, 71.6%; in the test on HS 578T breast, 56%. The growth in the test on NCI/ADR-RES ovarian is 48.5%.
As to `CCOC(=O)c1ccc(NC(=S)NC(=O)c2cccc(NC(=O)c3ccc(C)cc3)c2)cc1`, the growth in the test with SK-MEL-2 melanoma is 88.9%; with EKVX NSCLC it was 74.7%; in the test on SN12C renal, 31%; with UO-31 renal, 63.9%; in the test with TK-10 renal, 89.2%; with ACHN renal, 75.5%. Moreover, the growth is 76.8% with CAKI-1 renal; 105% with A498 renal; 78.3% in the test with CCRF-CEM leukemia; 70.4% in the test with MOLT-4 leukemia; 54.5% in the test on SR leukemia; 28.9% in the test on OVCAR-8 ovarian. Also, the growth was 77.3% in the test with OVCAR-5 ovarian; 27.8% with OVCAR-4 ovarian; 73.5% with SK-OV-3 ovarian; 61.4% in the test on OVCAR-3 ovarian; 53.4% in the test on HS 578T breast; 65.9% in the test with NCI/ADR-RES ovarian.
As to `COC(=O)c1cc(C(=O)C(F)(F)F)n2c3ccccc3c3ccccc3c12`, the growth with SK-MEL-2 melanoma was 97.6%; with EKVX NSCLC it was 78.3%; in the test on SN12C renal, 53.1%; in the test with UO-31 renal, 39%; in the test on TK-10 renal, 73.7%; in the test with ACHN renal, 18.2%. Also, the growth is 43.1% in the test on CAKI-1 renal; 120% with A498 renal; 97.4% with MOLT-4 leukemia; 60.7% in the test on SR leukemia; 96% with RPMI-8226 leukemia; 42.7% in the test with OVCAR-8 ovarian. Moreover, the growth in the test with OVCAR-5 ovarian is 83.5%; in the test with OVCAR-4 ovarian, 10.8%; with SK-OV-3 ovarian it was 82.9%; in the test on IGROV1 ovarian, 40%; in the test with OVCAR-3 ovarian it was 82.9%; with HS 578T breast, 41.7%. Further, the growth with NCI/ADR-RES ovarian was 67.7%.
For `N#Cc1cc(-c2ccc3ncnc(N4CCc5cc(F)c(Cl)cc54)c3c2)cnc1N`, the growth in the test with SK-MEL-2 melanoma was 52%; in the test with EKVX NSCLC, 24.6%; in the test on SN12C renal, 26.8%; with UO-31 renal it was 19.4%; with TK-10 renal it was 29.9%; in the test on ACHN renal, 26.6%. Further, the growth in the test on CAKI-1 renal is 19.8%; with A498 renal, -0.0443% (active); with CCRF-CEM leukemia it was 45.1%; in the test on MOLT-4 leukemia, 7.69% (active); in the test on SR leukemia it was -25.7% (active); in the test on OVCAR-8 ovarian it was 44.3%. The growth is 55.2% with OVCAR-5 ovarian; 29.5% with OVCAR-4 ovarian; 64.3% in the test on SK-OV-3 ovarian; 16.6% in the test on OVCAR-3 ovarian; -7.07% (active) in the test with HS 578T breast; 47.2% in the test on NCI/ADR-RES ovarian.
Take `O=C(N/N=C/c1ccc(B(O)O)s1)c1[nH]c2ccc(Br)cc2c1-c1ccccc1`: the growth in the test with SK-MEL-2 melanoma is -82.6% (active); in the test on EKVX NSCLC it was -98.8% (active); in the test on SN12C renal, -79.4% (active); with UO-31 renal, -76.3% (active); in the test on TK-10 renal it was -93.2% (active); with ACHN renal, -100% (active). Moreover, the growth with CAKI-1 renal was -59.8% (active); in the test on A498 renal, -88.3% (active); in the test with CCRF-CEM leukemia, -16.5% (active); in the test on MOLT-4 leukemia, -8% (active); with SR leukemia it was -22.6% (active); with OVCAR-8 ovarian, -28.3% (active). In addition, the growth in the test with OVCAR-5 ovarian was -97.6% (active); with OVCAR-4 ovarian, -63.6% (active); in the test with SK-OV-3 ovarian, -86.7% (active); with IGROV1 ovarian, -74.8% (active); in the test on OVCAR-3 ovarian, -47.1% (active); in the test on HS 578T breast it was -25.7% (active). Further, the growth in the test on NCI/ADR-RES ovarian was -33.9% (active).
